The structures appear in SMILES notation. Results with a measured potency or affinity are listed apart. Results filed as inconclusive are left out. Active and inactive are the calls of the source.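 The calls were made as follows: active = fitted half-maximal concentration for viability loss no higher than twice the top valid dose, in every repeat run; inconclusive = repeat runs disagree, flat partial loss, or poor curve fit; inactive = the rest.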

A short description of this test: cytotoxicity in IOSE-T80 ovarian epithelial cells, dose response, selectivity assay for PAX8 inhibitor project, cell-based, cherry-pick (AID 687032).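 Also: cells exposed to compound for 96 h before reading; 0% = neutral control wells and -100% = 2 µM mitoxantrone kill.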 To be noted: CellTiterGlo ATP luminescence, 96 h; series mostly up to 35 µM; activity change, negative = viability loss: at the top concentration. (Cellular ATP, detected with luciferase, serves as a proxy for viable cell number.)
With `O=C(Nc1cccc(F)c1)N1C[C@@H]2N[C@H](C1)C2c1ccc(-c2ccc(F)cc2)cc1` (stereo not given in full), the “activity change, negative = viability loss” value was 0.059% (inactive).
The value for `CCOC(=O)c1cnn(CCOC(=O)c2cccc(F)c2)c1NC(=O)c1cccc(F)c1` was 7.96% (inactive).
The value for `COc1cc(NC(=O)Cn2ncc(Cl)c(Cl)c2=O)c(C)cc1[N+](=O)[O-]` was 14.7% (inactive); that for `COc1cc(/C=N\NC(=O)c2ccc(-c3ccccc3)cc2)cc(OC)c1OC(C)=O` was -0.762% (inactive); that for `O=C(NCCN1C(=O)S/C(=C\c2ccc(OC(F)F)cc2)C1=O)c1cnccn1` was 3.04% (inactive).
Next, `CCOc1ccc(CCN2C(=S)N([C@@H](Cc3ccc(O)cc3)CN3CCC[C@@H]3CN3C(=S)NC[C@@H]3CC(C)C)C[C@@H]2Cc2ccc(O)cc2)cc1`: -1.23% (inactive); `N#C[C@H]1[C@@H](c2ccc(C#Cc3ccc(F)cc3)cc2)[C@H](CO)N1C(=O)Nc1ccc(F)cc1`: 16.1% [at 30 µM] (inactive).
`C[C@H]1CCCCO[C@H](CN(C)C(=O)Nc2ccc(C(F)(F)F)cc2)[C@@H](C)CN([C@@H](C)CO)C(=O)c2cc(NS(=O)(=O)c3ccc(Cl)cc3)ccc2O1`: the “activity change, negative = viability loss” value is 5.66% (inactive).
Next, `Cc1ccc(S(=O)(=O)Nc2ccc3c(c2)C(=O)N([C@H](C)CO)C[C@H](C)[C@@H](CN(C)Cc2ccc(C(F)(F)F)cc2)OCCCC[C@H](C)O3)cc1`: 11.8% (inactive); `N#Cc1cccc(-c2ccc(C3[C@@H]4CN(C(=O)C5CC5)C[C@H]3N4)cc2)c1` (stereo not given in full): 6.11% (inactive); `CN(C)CCNc1ccc(CO)c2sc3ccc(O)cc3c(=O)c12`: 3.97% (inactive).
The value for `Cc1ccc(C(=O)c2cc([N+](=O)[O-])ccc2N2CCCCC2)cc1` was 7.36% (inactive); that for `CC1CCN(CCc2nc3cc(NS(=O)(=O)c4ccccc4)ccc3n2C)CC1` was 18.1% (inactive).
The value for `Cc1cc(-n2c(SCC(=O)NCCC3=CCCCC3)nc3n[nH]c(C)c3c2=N)ccc1Cl` was 17.4% (inactive).
In the case of `COC(=O)c1ccccc1-c1c2ccc(=N)cc-2oc2cc(N)ccc12`, the “activity change, negative = viability loss” value is 4.87% (inactive).
The value for `COc1cc(OC)c(NC2=CC(=O)C(=O)c3ccccc32)cc1Cl` was 9% (inactive); that for `CC[C@@]1(O)C(=O)OCc2c1cc1n(c2=O)Cc2cc3c(N)cccc3nc2-1` was 11.3% (inactive); that for `CN[C@H]1CCc2cc(OC)c(OC)c(OC)c2-c2ccc(OC)c(=O)cc21` was 4.9% (inactive).
Next, `COc1ccc(S(=O)(=O)Nc2ccc3c(c2)C(=O)N([C@@H](C)CO)C[C@H](C)[C@H](CN(C)Cc2ccc(C(F)(F)F)cc2)OCCCC[C@H](C)O3)cc1`: 12.7% (inactive).
The value for `CCN1CCN(Cc2ccc(NC(=O)c3cc(NC(=O)C(=O)c4c[nH]c5ccccc45)cc(OC)c3)cc2C(F)(F)F)CC1` was 4.23% (inactive).
For `C=CC(=O)N=c1sc2ccccc2n1-c1ccccc1`, the “activity change, negative = viability loss” value is 13.4% (inactive).
Turning to `CC(=O)OC1CCC2(C)C(CCC3C4CC=C(C(C)=O)C4(C)OC(=O)CC32)C1` (stereo not given), the “activity change, negative = viability loss” value is 0.933% (inactive).
The value for `Oc1ccc(N=Nc2ccccc2C(F)(F)F)c2cccnc12` was 10.9% (inactive); that for `O=C(O)CCCN1C(=O)/C(=C\C(Cl)=C\c2ccccc2)SC1=S` was 27% (inactive); that for `Oc1ccc2ccccc2c1N=Nc1nccs1` was -0.524% (inactive).
With `COc1cc(/C=N/NS(=O)(=O)c2ccc(C)cc2)ccc1OCc1cccc(C(=O)O)c1`, the “activity change, negative = viability loss” value was 9.65% (inactive).
Next, `COc1cccc2c1C(=O)c1c(O)c3c(c(O)c1C2=O)CC(O)(C(C)=O)CC3OC1CC(N(C)C)C(O)C(C)O1` (stereo not given): 9.11% (inactive).
The value for `Cc1ccc(C)c(CSC2=NCCN2C(=O)Cc2ccc([N+](=O)[O-])cc2)c1` was 2.48% (inactive).
With `Cc1cccc(C)c1NS(=O)(=O)c1ccc(-c2cnc(C3CC3)o2)cc1`, the “activity change, negative = viability loss” value was 6.99% (inactive).
`C=C1C(=O)O[C@@H]2C[C@@H](C)[C@@H]3C=CC(=O)[C@@]3(C)[C@@H](OC(C)=O)[C@H]12`: the “activity change, negative = viability loss” value is 16.9% (inactive).
The value for `Cc1ccc(S(=O)(=O)CCC(=O)c2ccc(F)cc2)cc1` was 23.4% (inactive).
As for `Cc1cc(NC(=O)c2ccc([N+](=O)[O-])o2)ccc1NC(=O)c1ccco1`, the “activity change, negative = viability loss” value was -8.17% (inactive).
Next, `COc1ccc(C(=O)NN(C)c2nc(C(F)(F)F)nc3ccccc23)cc1`: 10.2% (inactive); `Cc1[nH]c2ccccc2c(=O)c1C(=O)/C=C/c1ccccc1`: 19.8% (inactive); `CCOc1ccccc1C1C2=C(COC2=O)Nc2cc3c(cc21)OCO3` (stereo not given): 11.8% (inactive).
Next, `CS(=O)(=O)c1ncc(Cl)c(C(=O)Nc2ccc3ccccc3c2)n1`: 7.02% (inactive).
Consider `C=C1C(=O)[C@]23C[C@H]1CCC2[C@]1(C)CCC[C@@](C)(C(=O)O)C1C[C@@H]3O` (stereo not given in full), for which the “activity change, negative = viability loss” value is 0.585% (inactive).
Next, `O=C(Nc1ccc([N+](=O)[O-])cc1)Nc1nc(-c2ccc(Cl)s2)cs1`: 6.85% (inactive); `O=c1c(Cl)c(Cl)cnn1Cc1nnc(-c2ccccc2Br)o1`: 15.3% (inactive); `C#CCN(C[C@@H]1[C@@H](OC(=O)Nc2cccs2)[C@@H](OC(=O)Nc2cccs2)Cn2c(=O)ccc(=O)n21)S(=O)(=O)c1ccc(C)cc1`: 16.8% (inactive).

The record behind these values is PubChem BioAssay.
